The list is not random: actives were taken first. Their share in the collection is about 19%.
IL1B secr inh: qHTS for Inhibitors of Inflammasome Signaling: IL-1-beta AlphaLISA Primary Screen | activity change, % at 57.5 µM | 4.7% of 360,000 active | THP-1 LPS/ATP IL-1B secretion, AlphaLISA, 16 h; hits give low values; in the data active = activity change below about -50%; inconclusive = mostly about -30% to -49%
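THP-1 cells pretreated 1 hr with compounds (up to 57.5 uM final), then stimulated with LPS (250 ng/mL final) plus ATP (1.25 mM final); secreted IL-1B measured by AlphaLISA after 16 hr, decreased signal indicating inhibition.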
MCF10A rerep: A quantitative high throughput screen for small molecules that induce DNA re-replication in MCF 10a normal breast cells | MCF 10A DNA re-replication, Hoechst nuclear intensity, 48 h | Potency, µM (highest dose often 46.1 µM), hits mostly activators | 2.9% of 350,000 active | AID 624296, 2012; note: nearly all actives have a fitted effect of over 50% in size
SW480 rereplic: A quantitative high throughput screen for small molecules that induce DNA re-replication in SW480 colon adenocarcinoma cells; SW480 DNA re-replication, Hoechst DNA content imaging, 48 h; Potency, µM (top dose mostly 46.1 µM), usual class: activators; 1.8% of 340,000 active; note: nearly all actives have a fitted effect of over 55% in size
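Compounds, transferred as 23 nL by pin tool, were incubated with cells for 48 hr; DNA content per nucleus was then quantified by Hoechst staining and fluorescence plate imaging.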
DT40 TDP1 CPT: qHTS for Inhibitors of human tyrosyl-DNA phosphodiesterase 1 (TDP1): qHTS in cells in presence of CPT | Potency, µM (titrated, usually from 46.2 µM), actives largely listed as inhibitors | 12% of 420,000 active | chicken DT40 Tdp1-/-;hTDP1 cells + 20 nM CPT, ATP luminescence, 48 h | AID 686979, 2013; note: nearly all actives have a fitted effect of over 55% in size
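Chicken DT40 Tdp1-/- cells stably complemented with human TDP1 were seeded at 400 cells/well in medium containing 20 nM camptothecin, exposed to pin-transferred compounds, and grown at 37 °C for at least 48 hr. Viability was read as ATP luminescence.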
TDP1 cell noCPT: qHTS for Inhibitors of human tyrosyl-DNA phosphodiesterase 1 (TDP1): qHTS in cells in absence of CPT; DT40 Tdp1-/- hTDP1 cells, no CPT, ATP luminescence, 48 h; Potency, µM (series often up to 46.2 µM), actives largely listed as inhibitors; 15% of 420,000 active; AID 686978, 2013; note: nearly all actives have a fitted effect of over 55% in size
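Growth of hTDP1-complemented DT40 Tdp1-knockout cells is measured by ATP luminescence after at least 48 hr compound exposure at 37 °C, with DMSO substituting for the 20 nM CPT used in the parallel screen.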
Chronic BCR inh: qHTS Assay to Find Inhibitors of Chronic Active B-Cell Receptor Signaling; Potency, µM (titrated, usually from 46.1 µM), usual class: inhibitors; AID 493014, 2011; ABC-DLBCL IkBa-CBG/CBR reporter, luminescence ratio, 4 h; 0.05% of 340,000 active; active = well fitted inhibition curve with a large enough effect in the signal ratio, with a control signal flat, not every such curve was filed as active; inconclusive = small, poorly fitted or top-dose-only effect, or effect the other way, or a change in a side signal; the % refers to the signal ratio
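Doxycycline induced both beetle luciferases in TMD8 lymphoma cells; IKK-driven degradation limits the IkappaBalpha-fused green signal, while red luminescence normalises for cell number and nonspecific effects. Compounds tested up to 46 uM, 4 hrs.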
A number is an active result; – = inactive; ? = inconclusive; · = no result shown; [ ] = another dose, or the depositor's remark. Unless noted, calls come from the whole dose curve; as a rule, active = well fitted curve in the direction sought with a large enough effect; inconclusive = small, poorly fitted or top-dose-only effect, or another doubt; inactive = no such curve, though single readings can be large; an effect the other way counts as inactive or inconclusive.

SMILES | IL1B secr inh | MCF10A rerep | SW480 rereplic | DT40 TDP1 CPT | TDP1 cell noCPT | Chronic BCR inh
Cc1ccc(C(=O)N2CCC(C(=O)Nc3cccc([N+](=O)[O-])c3)CC2)cc1 | – | – | – | – | – | –
COc1ccc(C(CNC(=O)c2oc3cc(C)c(C)cc3c2C)N2CCCCC2)cc1 (centres undefined) | – | – | – | 13µM | 9.2µM | –
CC(C)n1c(=O)c2ccccc2n1Cc1cn(-c2ccc(Cl)cc2)nn1 | – | · | · | ? | ? | ·
Cn1nnnc1SCC(=O)Nc1cc(S(=O)(=O)N2CCCCC2)ccc1Cl | – | – | – | 18.4µM | 23.1µM | –
FC(F)(F)c1ccc(Sc2n[nH]c(C(F)(F)F)n2)nc1 | – | – | – | ? | 29µM | ?
NNc1nc(-c2ccccc2)cc(-c2ccc(Br)cc2)n1 | -56 | – | ? | ? | ? | ?
O=C(Nc1ccccc1OCc1cc(=O)n2ccccc2n1)c1ccccc1F | · | · | · | ? | – | ·
COCCn1c(N)c(N(Cc2ccccc2)C(=O)COc2ccc(F)cc2Cl)c(=O)[nH]c1=O | – | – | – | – | – | –
OC[C@@H]1CN(Cc2cccc(C(F)(F)F)c2)C[C@H](n2cnc3c(NCc4ccco4)ncnc32)O1 | – | · | · | 18µM | ? | ·
COc1ccc(OC)c(Nc2nc(-c3ccccc3O)nc3ccccc23)c1 | – | ? | – | – | ? | –
CC(=O)O[C@@]12CO[C@@H]1C[C@H](O)[C@@]1(C)C(=O)[C@H](O)C3=C(C)[C@@H](OC(=O)[C@H](O)[C@@H](NC(=O)OC(C)(C)C)c4ccccc4)C[C@@](O)([C@@H](OC(=O)c4ccccc4)[C@H]21)C3(C)C | · | · | · | 0.0011µM | 0.0012µM | ·
CCC(C)Sc1c(C(C)C)cnc2c1c(=O)n(C)c(=O)n2C (centres undefined) | · | · | · | 23µM | 13µM | ·
COCCCNC(=O)c1ccc(Cn2c(=O)c3ccccc3n(CC(=O)Nc3ccc(C)cc3C)c2=O)cc1 | · | · | · | – | – | ·
CCN(CC(=O)NCc1ccc(F)cc1)C(=O)/C=C/c1ccc(S(=O)(=O)N(CC)CC)cc1 | – | – | ? | 23.1µM | 20.6µM | ?
C=CCn1c(SCC(=O)NNC(=S)Nc2ccccc2)nnc1-c1ccccc1 | · | – | – | – | – | –
COc1ccc(NC(=O)Cc2cccc(F)c2)cc1S(=O)(=O)Nc1ccccc1Cl | ? | – | – | – | – | –
CCCCc1ccc(NC(=O)CSc2nc(=O)n(CCN(CC)CC)c3c2CCCC3)cc1 | -78 | – | ? | ? | 23µM | –
Cc1ccccc1NC(=S)NCc1ccccc1 | – | – | – | 29µM | 23µM | –
CC(=O)n1c2ccccc2c2ccccc21 | – | ? | – | – | – | –
COc1ccc(NC2CCCN(C(=O)c3cccc(C)n3)C2)cc1OC (centres undefined) | – | ? | ? | – | – | –
COCCn1c(=O)c(-c2ccccc2)nc2cnc(Nc3cccc(OC)c3)nc21 | · | · | · | – | – | ·
Cc1ccc(CCNC(=O)CCSCc2ccccc2F)cc1 | · | · | · | – | – | –
O=C(Nc1nccs1)C(Br)C(Br)c1ccccc1 (centres undefined) | -86.3 | ? | ? | 10.3µM | 20.6µM | ?
CCOC(=O)c1ccc(CN2Cc3ccccc3C2=O)cc1 | – | – | – | – | – | –
CC1(C(=O)Nc2ccccc2)Cc2c(-c3ccc4c(c3)OCO4)ccnc2O1 (centres undefined) | – | · | · | ? | – | ·
SMILES | IL1B secr inh | MCF10A rerep | SW480 rereplic | DT40 TDP1 CPT | TDP1 cell noCPT | Chronic BCR inh
CC(C(=O)NCc1ccco1)n1ccc2cc(S(=O)(=O)N3CCCCC3)ccc21 (centres undefined) | – | ? | ? | ? | – | –
Cn1nc(C(=O)NC2CCCC2)c2ccccc2c1=O | – | – | – | – | – | ?
CCOc1ccc(-c2nnc3sc(-c4ccccc4OC)nn23)cc1 | – | – | – | – | – | ·
COCCSc1nnc(NC(=O)Cc2ccc(OC)c(OC)c2)s1 | – | – | 23µM | ? | ? | –
CCNc1nc(N)nc(-c2cc(Cl)ccc2O)n1 | -85 | ? | – | ? | 21µM | ?
Cc1ccc(C)c(S(=O)(=O)NCc2cccnc2)c1 | – | ? | – | – | – | –
Cc1c(C(=O)NCc2cccc(Cl)c2)sc2ncnc(N(C)C3CCCCC3)c12 | · | · | · | 20.6µM | ? | –
Cc1cccc(Cn2c(CN3CCC(C(=O)NCCc4ccccc4)CC3)cc3ccccc32)c1 | · | · | · | ? | 18µM | ?
COc1ccccc1NS(=O)(=O)c1ccc(C)c(NC(=O)c2ccc(S(=O)(=O)N3CCCCCC3)cc2)c1 | – | – | – | ? | 21µM | –
Cc1ccc(S(=O)(=O)c2nc(/C=C/c3ccccc3)oc2N2CCC(C(N)=O)CC2)cc1 | – | · | · | ? | ? | ·
CCN1C/C(=C\c2cccc([N+](=O)[O-])c2)C(=O)/C(=C/c2cccc([N+](=O)[O-])c2)C1 | -103.7 | 2.59µM | 0.581µM | 0.651µM | 0.92µM | ?
COc1ccc(-c2oc3c(c2C(=O)OCCCO)C(OCCO)CCC3)cc1 (centres undefined) | – | · | · | – | – | ·
Nc1c(C(=O)N/N=C/c2ccccc2Cl)oc2nc(-c3ccccc3)cc(-c3ccco3)c12 | · | 8.2µM | 18.4µM | ? | 20.6µM | –
CC(C)(C)NC(=O)COC(=O)c1ccccc1Nc1ccc(SC(F)F)cc1 | – | ? | – | ? | 16µM | ?
Cc1ccc(N2C(N)=C(C#N)C3(C(=O)N(C)c4ccccc43)C3=C2CC(C)(C)CC3=O)cc1Cl (centres undefined) | – | – | –[9.22 µM] | ? | 16µM | –
Cc1[nH]c2ccc(C(=O)Nc3ccncc3)cc2c1C | – | – | – | 13µM | 11.6µM | ?
CCCC(=O)NC(c1ccc(N(C)C)cc1)c1c(O)ccc2ccccc12 (centres undefined) | – | – | – | – | – | ?
Cc1ccccc1S(=O)(=O)Cc1ccc(C(=O)N2CCN(c3cccc(C)c3C)CC2)o1 | – | 2.31µM | 4.11µM | 5.17µM | 4.11µM | ?
CN(C)c1ccc(N=Cc2ccnc3ccccc23)cc1 | · | · | · | 10µM | 11.2µM | ·
CCCCOCCCNC(=O)C[C@@H]1C[C@@]2(C(=O)OC)CCCCC=C2N(Cc2ccccc2)C1=O | – | · | · | 18.4µM | 13µM | ·

Source: PubChem
